Results on 19 compounds are retold here after ChEMBL document CHEMBL2218924, “A broad activity screen in support of a chemogenomic map for kinase signalling research and drug discovery” (Biochem J, 2013).

Structures are written as SMILES.

The target of assay [1] is Mitogen-activated protein kinase 10 (Homo sapiens) (UniProt P53779). To be noted: at 10 µM.
Assay [2] addresses Vascular endothelial growth factor receptor 2 (Homo sapiens) (UniProt P35968). Conditions: at 1 µM.
For assay [3] the target is unchanged. Conditions: at 10 µM.
Assay [4] addresses LIM domain kinase 1 (Homo sapiens) (UniProt P53667). Conditions: at 1 µM.
Assay [5] shares this target. Conditions: at 10 µM.
The target of assay [6] is T1, Serine/threonine-protein kinase STK11 (Homo sapiens) (UniProt Q15831).
T1 sequence (whole entry): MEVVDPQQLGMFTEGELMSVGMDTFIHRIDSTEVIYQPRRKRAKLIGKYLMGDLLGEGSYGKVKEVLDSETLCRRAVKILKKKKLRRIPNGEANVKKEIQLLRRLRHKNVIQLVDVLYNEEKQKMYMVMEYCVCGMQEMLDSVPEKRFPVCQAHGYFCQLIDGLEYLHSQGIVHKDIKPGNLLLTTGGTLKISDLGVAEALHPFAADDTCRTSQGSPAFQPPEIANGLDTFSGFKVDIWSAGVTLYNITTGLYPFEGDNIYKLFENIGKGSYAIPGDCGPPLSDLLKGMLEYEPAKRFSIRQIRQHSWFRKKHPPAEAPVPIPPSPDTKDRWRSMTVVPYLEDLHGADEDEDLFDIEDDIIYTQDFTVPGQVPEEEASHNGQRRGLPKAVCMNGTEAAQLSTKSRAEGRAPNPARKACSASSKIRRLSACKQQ
Conditions: at 1 µM.

Assay [7] deals with T1, Serine/threonine-protein kinase STK11 (Homo sapiens). Conditions: at 10 µM.
Assay [8] concerns the target Serine/threonine-protein kinase 10 (Homo sapiens) (UniProt O94804). Conditions: at 1 µM.
The target is the same in assay [9]. To be noted: at 10 µM.
Assay [10] has as its target Tyrosine-protein kinase Lck (Homo sapiens) (UniProt P06239). To be noted: at 1 µM.

Sequence of Serine/threonine-protein kinase 10 (Homo sapiens) (O94804 whole entry, looked up): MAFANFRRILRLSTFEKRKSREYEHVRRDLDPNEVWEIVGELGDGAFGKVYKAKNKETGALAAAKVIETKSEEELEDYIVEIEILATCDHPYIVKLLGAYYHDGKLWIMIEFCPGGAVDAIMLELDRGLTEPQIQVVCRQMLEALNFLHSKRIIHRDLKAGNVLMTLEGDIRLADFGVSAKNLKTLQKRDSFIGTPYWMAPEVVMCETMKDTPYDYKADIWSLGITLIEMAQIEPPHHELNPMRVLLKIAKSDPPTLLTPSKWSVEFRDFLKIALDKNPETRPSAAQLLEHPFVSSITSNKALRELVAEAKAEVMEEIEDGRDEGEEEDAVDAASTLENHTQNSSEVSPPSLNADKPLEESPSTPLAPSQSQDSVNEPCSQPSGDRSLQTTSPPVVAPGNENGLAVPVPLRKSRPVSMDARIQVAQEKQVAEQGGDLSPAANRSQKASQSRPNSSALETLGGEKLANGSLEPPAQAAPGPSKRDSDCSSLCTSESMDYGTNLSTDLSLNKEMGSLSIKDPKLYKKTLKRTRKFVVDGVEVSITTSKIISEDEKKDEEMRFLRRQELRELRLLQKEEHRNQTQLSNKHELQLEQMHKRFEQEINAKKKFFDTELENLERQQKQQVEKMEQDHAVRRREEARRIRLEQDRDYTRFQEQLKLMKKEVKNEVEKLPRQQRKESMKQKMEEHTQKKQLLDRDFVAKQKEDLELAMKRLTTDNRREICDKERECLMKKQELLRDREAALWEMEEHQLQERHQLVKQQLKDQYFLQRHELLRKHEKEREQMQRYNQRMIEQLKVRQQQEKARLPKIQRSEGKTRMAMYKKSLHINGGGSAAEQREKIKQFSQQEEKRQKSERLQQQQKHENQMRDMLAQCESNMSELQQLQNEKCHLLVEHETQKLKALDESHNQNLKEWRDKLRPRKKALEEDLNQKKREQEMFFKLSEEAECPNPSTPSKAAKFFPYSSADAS
Sequence of LIM domain kinase 1 (Homo sapiens) (P53667 whole entry, looked up, the tested form may be a part): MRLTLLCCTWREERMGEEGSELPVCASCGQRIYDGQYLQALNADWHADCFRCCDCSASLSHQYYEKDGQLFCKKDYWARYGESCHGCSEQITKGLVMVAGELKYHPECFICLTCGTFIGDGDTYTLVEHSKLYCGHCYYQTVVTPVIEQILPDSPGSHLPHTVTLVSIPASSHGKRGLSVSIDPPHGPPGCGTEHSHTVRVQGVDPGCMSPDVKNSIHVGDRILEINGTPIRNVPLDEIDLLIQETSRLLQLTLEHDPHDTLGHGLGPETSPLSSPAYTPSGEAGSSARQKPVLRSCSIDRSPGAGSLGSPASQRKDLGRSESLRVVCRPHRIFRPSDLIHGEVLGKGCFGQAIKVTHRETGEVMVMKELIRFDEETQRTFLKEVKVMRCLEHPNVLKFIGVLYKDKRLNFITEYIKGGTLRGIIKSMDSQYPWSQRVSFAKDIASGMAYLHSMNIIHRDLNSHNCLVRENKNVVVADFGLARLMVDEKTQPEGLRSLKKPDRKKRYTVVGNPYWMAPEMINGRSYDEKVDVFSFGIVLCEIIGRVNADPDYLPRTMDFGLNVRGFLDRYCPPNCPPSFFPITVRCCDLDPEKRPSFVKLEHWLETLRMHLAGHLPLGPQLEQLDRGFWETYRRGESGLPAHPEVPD
Sequence of Mitogen-activated protein kinase 10 (Homo sapiens) (P53779 whole entry): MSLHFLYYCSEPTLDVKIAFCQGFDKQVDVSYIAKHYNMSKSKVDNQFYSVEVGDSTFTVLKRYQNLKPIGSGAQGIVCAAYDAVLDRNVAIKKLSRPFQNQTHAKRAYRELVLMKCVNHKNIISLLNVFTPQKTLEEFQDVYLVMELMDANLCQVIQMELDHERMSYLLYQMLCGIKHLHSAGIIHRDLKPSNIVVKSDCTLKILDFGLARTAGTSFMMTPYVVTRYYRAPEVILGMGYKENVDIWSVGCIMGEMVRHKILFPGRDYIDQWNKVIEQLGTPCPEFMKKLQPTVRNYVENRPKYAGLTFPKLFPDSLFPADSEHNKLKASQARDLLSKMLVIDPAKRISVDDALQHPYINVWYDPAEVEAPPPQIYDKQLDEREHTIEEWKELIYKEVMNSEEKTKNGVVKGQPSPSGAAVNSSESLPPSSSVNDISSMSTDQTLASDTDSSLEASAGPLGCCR
Sequence of Tyrosine-protein kinase Lck (Homo sapiens) (P06239 2-509 limits assumed): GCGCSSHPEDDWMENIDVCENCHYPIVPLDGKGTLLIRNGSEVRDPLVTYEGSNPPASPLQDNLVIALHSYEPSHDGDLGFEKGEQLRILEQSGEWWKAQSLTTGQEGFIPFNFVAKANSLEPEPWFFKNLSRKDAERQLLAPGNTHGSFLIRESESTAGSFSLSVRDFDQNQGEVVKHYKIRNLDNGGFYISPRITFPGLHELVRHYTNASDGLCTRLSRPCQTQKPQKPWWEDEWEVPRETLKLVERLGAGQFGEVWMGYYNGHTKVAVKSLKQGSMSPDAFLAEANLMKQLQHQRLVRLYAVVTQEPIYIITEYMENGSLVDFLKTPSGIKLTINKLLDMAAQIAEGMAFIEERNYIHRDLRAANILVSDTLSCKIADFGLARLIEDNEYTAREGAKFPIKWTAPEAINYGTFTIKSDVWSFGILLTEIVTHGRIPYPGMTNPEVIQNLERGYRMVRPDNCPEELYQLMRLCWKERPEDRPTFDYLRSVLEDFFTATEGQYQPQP
Sequence of Vascular endothelial growth factor receptor 2 (Homo sapiens) (P35968 whole entry): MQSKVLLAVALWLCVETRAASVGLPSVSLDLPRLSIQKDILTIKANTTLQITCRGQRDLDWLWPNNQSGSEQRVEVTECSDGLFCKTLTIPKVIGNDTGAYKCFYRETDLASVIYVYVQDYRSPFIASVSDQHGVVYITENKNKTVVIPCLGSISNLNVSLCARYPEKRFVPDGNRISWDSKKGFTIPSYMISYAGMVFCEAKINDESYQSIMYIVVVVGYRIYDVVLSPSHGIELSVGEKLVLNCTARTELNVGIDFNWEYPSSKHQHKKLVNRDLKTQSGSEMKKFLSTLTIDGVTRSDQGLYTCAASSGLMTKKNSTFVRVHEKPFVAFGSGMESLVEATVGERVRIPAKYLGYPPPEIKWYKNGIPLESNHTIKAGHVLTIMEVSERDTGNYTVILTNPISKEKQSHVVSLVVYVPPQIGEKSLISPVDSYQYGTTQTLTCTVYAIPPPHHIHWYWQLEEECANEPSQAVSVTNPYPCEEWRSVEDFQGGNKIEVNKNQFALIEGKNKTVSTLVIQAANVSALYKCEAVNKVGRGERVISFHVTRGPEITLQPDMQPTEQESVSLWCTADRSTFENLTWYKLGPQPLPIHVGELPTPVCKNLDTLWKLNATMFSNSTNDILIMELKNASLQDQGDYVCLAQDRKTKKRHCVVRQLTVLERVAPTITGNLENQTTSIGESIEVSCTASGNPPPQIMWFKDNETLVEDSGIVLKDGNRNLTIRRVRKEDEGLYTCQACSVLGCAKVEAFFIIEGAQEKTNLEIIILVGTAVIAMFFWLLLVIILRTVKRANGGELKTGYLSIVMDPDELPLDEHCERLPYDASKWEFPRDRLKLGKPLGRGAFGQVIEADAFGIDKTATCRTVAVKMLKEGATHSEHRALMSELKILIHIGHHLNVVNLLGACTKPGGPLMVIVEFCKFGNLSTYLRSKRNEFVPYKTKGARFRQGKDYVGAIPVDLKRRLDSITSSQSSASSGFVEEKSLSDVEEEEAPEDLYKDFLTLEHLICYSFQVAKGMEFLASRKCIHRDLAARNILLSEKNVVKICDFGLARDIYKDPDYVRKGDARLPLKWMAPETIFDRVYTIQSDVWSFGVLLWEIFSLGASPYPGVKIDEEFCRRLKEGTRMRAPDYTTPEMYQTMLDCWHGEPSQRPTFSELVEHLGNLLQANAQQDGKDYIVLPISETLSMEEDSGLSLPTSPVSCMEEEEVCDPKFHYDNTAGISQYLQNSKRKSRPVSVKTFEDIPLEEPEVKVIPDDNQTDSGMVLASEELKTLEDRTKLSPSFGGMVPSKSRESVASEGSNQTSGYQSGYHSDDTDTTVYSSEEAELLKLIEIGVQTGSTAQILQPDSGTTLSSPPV

Regarding `CC(=O)O/N=C1\C(=C2\C(=O)Nc3cc(Br)ccc32)Nc2ccccc21`, the residual activity turned out to be 61% in assay [1]; 67% in assay [2]; 5% in [3]; 83% in [4]; 50% in assay [5]; 98% in [6]. Besides, the residual activity was 92% in assay [7], 53% in [8], 46% in assay [9] and 16% in [10].
On to `CC[n+]1c(/C=C/N(C)c2ccccc2)n(-c2ccccc2)c2ccc(-c3nc4ccccc4s3)cc21`, for which the residual activity was 93% in assay [1]; 109% in assay [2]; 87% in assay [3]; 124% in assay [4]; 96% in [5]; 98% in assay [6]. In addition, the residual activity in assay [7] stood at 104%; in [8], 107%; in [9] it was 92%; in assay [10], 133%.
As to `Oc1n[nH]c2nnc(-c3c(-c4ccccc4)nn4ccccc34)cc12`, the residual activity in assay [1] came out at 43%; in assay [2], 93%; in assay [3], 89%; in assay [4], 77%; in [5] it was 87%; in [6], 91%. For the same compound, the residual activity stood at 96% in assay [7], 100% in [8], 79% in [9] and 88% in assay [10].
Consider `N#Cc1cnc2cnc(NCc3cccnc3)cc2c1Nc1ccc(F)c(Cl)c1`, for which the residual activity in assay [1] was 80%; in assay [3], 76%; in assay [4] it was 42%; in [5], 27%; in [8], 96%; in [9] it was 93%. Besides, the residual activity in [10] is 68%.
On to `O=[N+]([O-])c1ccc(-c2nc(-c3ccc(F)cc3)c(-c3ccncc3)[nH]2)cc1`, for which the residual activity in [1] stood at 21%; in assay [2], 85%; in [3], 93%; in assay [4] it was 96%; in assay [5] it was 90%; in assay [6], 98%. Moreover, the residual activity in assay [7] is 99%; in assay [8], 114%; in assay [9] it was 108%; in assay [10], 71%.
Regarding `Cc1nc(-c2ccccc2)c(-c2ccncc2)o1`, the residual activity in assay [1] worked out at 19%; in assay [2] it was 95%; in [3], 78%; in assay [4] it was 106%; in assay [5] it was 86%; in [6], 111%. Also, the residual activity stood at 100% in assay [7], 119% in assay [8], 105% in assay [9] and 92% in assay [10].
As for `c1ccc2c(-c3ccncc3)c[nH]c2c1`, the residual activity in [2] was determined as 100%; in assay [3] it was 78%; in assay [4] it was 98%; in assay [5], 64%; in assay [6] it was 100%; in assay [7], 90%. For the same compound, the residual activity in [8] was found to be 86%; in assay [9], 54%; in assay [10], 102%.
Consider `Oc1ccc(Nc2nc(-c3ccc(Cl)cc3)cs2)cc1`, for which the residual activity in [1] stood at 115%; in assay [2], 104%; in assay [3], 92%; in assay [4] it was 102%; in assay [5], 102%; in assay [6], 108%. The results for the residual activity in [8], in [9] and in assay [10] were 109%, 107% and 93%, respectively.
For `N#CC(C#N)=C(N)/C(C#N)=C/c1ccc(O)cc1`, the residual activity in assay [1] amounted to 88%; in assay [3] it was 92%; in assay [8], 98%; in assay [9], 96%.
Take `COc1cc2ncnc(Nc3ccc(Oc4ccccc4)cc3)c2cc1OC`: the residual activity in assay [1] worked out at 148%; in [2], 49%; in [3], 7%; in assay [4], 78%; in assay [5], 34%; in assay [6], 102%. The results for the residual activity in [7] and in [10] were 93% and 0%, respectively.
Regarding `O=c1cc(-c2cccc3c2Sc2ccccc2S3)oc(N2CCOCC2)c1`, the residual activity in assay [1] is 89%; in [2], 90%; in [3] it was 89%; in [4], 98%; in assay [5], 92%; in assay [6], 95%. The residual activity amounted to 99% in [7], 98% in assay [8], 101% in assay [9] and 103% in assay [10].
Consider `COc1cc2ncc(-c3ccccc3)nc2cc1OC`, for which the residual activity in assay [1] came to 79%; in assay [8], 90%; in assay [9] it was 88%.
Consider `O=C1NC(=O)c2cc(Nc3ccc(F)cc3)c(Nc3ccc(F)cc3)cc21`, for which the residual activity amounted to 99% in [2]; 61% in assay [3]; 100% in [4]; 91% in assay [5]; 102% in [6]; 93% in [7]. The residual activity worked out at 89% in assay [8], 32% in assay [9] and 103% in assay [10].
For `N#CCCc1ccc2c(c1)-c1[nH]c3ccc([N+](=O)[O-])cc3c1CC(=O)N2`, the residual activity in assay [1] came to 43%; in assay [2] it was 30%; in [3] it was 13%; in assay [8] it was 57%; in assay [9] it was 58%; in assay [10] it was 14%.
For `Nc1ccc2ncnc(NCCc3ccc(Oc4ccccc4)cc3)c2c1`, the residual activity amounted to 80% in assay [1]; 79% in assay [2]; 53% in [3]; 106% in assay [4]; 80% in [5]; 105% in [6]. For the same compound, the residual activity in assay [7] came to 94%; in [8], 92%; in assay [9], 75%; in assay [10], 76%.
With `COc1cc2ncnc(Nc3ccc(NC(=O)c4ccccc4)cc3)c2cc1OC`, the residual activity in assay [1] was determined as 76%; in assay [2], 95%; in [3] it was 35%; in [4], 110%; in assay [5], 56%; in [6], 108%. Further, the residual activity in [7] turned out to be 109%; in [8], 71%; in [9] it was 33%; in assay [10], 70%.
For `c1ccc(-c2n[nH]c3c2oc2ccccc23)cc1`, the residual activity stood at 32% in assay [1]; 5% in assay [2]; 3% in [3]; 88% in assay [4]; 64% in [5]; 92% in assay [8]. The residual activity in assay [9] was 70%.
Turning to `Cc1nc2cc3nc(-c4cccs4)cnc3cc2n1C`, the residual activity in [1] turned out to be 107%; in assay [2], 36%; in assay [3], 5%; in assay [4], 116%; in [5] it was 99%; in [6] it was 97%. Also, the residual activity in assay [7] turned out to be 107%; in assay [8], 107%; in assay [9] it was 99%; in assay [10] it was 112%.
Consider `O=C1NC(=O)/C(=C\c2ccc3nccnc3c2)S1`, for which the residual activity in [1] turned out to be 104%; in [2], 87%; in assay [3], 63%; in assay [4], 91%; in [5] it was 81%; in [6], 90%. For the same compound, the residual activity was 78% in assay [7], 71% in assay [8], 35% in assay [9] and 108% in assay [10].
